Assays:
Assay in all cases: DAPPL (digital affinity profiling via proximity ligation, sequencing); 10 mM Tris-HCl pH 7.5, 50 mM NaCl, 1 mM DTT, 4% glycerol, room temperature, 30 min; GST-TFs on glutathione beads, 16-mer random dsDNA library, 0.1% formaldehyde crosslink after washing; high values mean tight binding
Conditions in all cases: protein: recombinant; tags: N-terminal GST; dsDNA, one strand shown
EHF = target: T1, EHF (Homo sapiens, UniProt Q9NZC4 1-300)
T1 sequence: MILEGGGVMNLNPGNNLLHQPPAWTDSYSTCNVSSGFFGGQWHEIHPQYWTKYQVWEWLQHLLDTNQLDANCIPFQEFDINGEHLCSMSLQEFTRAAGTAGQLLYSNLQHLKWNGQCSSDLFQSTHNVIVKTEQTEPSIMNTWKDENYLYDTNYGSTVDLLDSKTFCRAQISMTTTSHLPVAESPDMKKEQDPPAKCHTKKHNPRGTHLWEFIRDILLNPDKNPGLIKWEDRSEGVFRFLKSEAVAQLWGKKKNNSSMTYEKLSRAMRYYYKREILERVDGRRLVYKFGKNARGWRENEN
Procedure, shortened: (§1)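 Human transcription factors fused to GST were expressed in yeast, captured on glutathione beads, given DNA barcodes and pooled with a GST-only negative control. Pools were incubated with 200 nmole of a 16-mer random double-stranded DNA library in Tris/NaCl/DTT/glycerol buffer at room temperature for 30 min. They were then washed, crosslinked with 0.1% formaldehyde, proximity-ligated (BsaI/T4 ligase, 1 h, 37 °C), PCR-amplified and sequenced on an Illumina NextSeq500. Binding signal is each 6-mer's read frequency for a factor divided by its frequency for the GST control.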

ETV5 = ETV5 (Homo sapiens, UniProt P41161 1-510)
ETV5, sequence (P41161 whole entry): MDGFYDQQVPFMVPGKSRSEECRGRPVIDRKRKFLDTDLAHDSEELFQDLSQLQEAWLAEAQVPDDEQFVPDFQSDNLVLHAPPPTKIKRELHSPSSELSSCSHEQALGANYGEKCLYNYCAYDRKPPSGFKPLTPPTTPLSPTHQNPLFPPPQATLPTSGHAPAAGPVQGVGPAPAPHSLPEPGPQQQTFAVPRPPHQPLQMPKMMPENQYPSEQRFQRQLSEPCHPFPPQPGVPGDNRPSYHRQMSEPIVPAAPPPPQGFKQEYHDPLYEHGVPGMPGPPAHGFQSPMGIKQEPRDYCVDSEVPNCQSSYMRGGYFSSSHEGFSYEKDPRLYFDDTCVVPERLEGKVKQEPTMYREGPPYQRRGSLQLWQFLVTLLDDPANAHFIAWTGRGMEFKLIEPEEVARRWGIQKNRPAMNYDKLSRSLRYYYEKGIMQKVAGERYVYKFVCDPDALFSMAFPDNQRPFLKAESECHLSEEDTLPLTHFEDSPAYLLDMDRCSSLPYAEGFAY
Procedure, shortened: as §1

ETV2 = target: T2, ETV2 (Homo sapiens, UniProt O00321 1-342)
T2 sequence: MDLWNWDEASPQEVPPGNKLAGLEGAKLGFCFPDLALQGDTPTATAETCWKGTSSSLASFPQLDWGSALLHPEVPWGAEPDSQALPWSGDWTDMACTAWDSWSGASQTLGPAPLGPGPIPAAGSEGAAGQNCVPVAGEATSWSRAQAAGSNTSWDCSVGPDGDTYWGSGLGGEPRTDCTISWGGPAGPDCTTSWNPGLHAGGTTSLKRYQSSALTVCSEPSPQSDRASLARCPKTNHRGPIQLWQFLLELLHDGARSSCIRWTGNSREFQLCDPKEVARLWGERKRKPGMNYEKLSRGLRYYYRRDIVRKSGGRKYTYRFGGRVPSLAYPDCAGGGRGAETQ
Procedure, shortened: as §1

ELF3 = target: T3, ELF3 (Homo sapiens, UniProt P78545 1-371)
T3 sequence: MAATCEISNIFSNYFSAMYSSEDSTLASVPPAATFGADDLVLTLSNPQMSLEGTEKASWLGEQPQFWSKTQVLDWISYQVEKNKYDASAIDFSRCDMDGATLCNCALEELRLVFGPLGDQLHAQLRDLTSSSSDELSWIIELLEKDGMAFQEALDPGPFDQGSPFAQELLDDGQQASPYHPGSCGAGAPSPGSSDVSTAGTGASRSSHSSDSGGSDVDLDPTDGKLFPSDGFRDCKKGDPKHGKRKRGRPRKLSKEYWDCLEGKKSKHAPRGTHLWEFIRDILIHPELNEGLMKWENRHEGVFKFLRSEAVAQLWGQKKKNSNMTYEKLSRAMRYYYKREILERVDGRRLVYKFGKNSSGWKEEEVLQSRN
Procedure, shortened: as §1

ERF = target: T4, ERF (Homo sapiens, UniProt P50548 1-548)
T4 sequence: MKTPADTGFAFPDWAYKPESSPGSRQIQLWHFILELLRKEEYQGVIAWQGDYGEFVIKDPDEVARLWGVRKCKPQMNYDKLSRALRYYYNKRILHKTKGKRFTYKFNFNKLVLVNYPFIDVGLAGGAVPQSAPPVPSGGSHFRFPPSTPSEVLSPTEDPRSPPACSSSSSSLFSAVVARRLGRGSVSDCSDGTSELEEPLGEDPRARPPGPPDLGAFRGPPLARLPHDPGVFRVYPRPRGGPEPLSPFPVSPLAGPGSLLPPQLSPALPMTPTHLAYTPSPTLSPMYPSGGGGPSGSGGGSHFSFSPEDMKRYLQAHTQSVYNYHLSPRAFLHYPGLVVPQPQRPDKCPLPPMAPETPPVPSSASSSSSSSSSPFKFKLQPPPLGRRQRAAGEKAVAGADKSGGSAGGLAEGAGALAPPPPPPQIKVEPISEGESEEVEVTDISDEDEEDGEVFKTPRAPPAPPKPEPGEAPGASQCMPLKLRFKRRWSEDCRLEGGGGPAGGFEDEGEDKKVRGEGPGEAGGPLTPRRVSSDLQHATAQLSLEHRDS
Procedure, shortened: as §1

ETS2 = target: T5, ETS2 (Homo sapiens, UniProt P15036 1-469)
T5 sequence: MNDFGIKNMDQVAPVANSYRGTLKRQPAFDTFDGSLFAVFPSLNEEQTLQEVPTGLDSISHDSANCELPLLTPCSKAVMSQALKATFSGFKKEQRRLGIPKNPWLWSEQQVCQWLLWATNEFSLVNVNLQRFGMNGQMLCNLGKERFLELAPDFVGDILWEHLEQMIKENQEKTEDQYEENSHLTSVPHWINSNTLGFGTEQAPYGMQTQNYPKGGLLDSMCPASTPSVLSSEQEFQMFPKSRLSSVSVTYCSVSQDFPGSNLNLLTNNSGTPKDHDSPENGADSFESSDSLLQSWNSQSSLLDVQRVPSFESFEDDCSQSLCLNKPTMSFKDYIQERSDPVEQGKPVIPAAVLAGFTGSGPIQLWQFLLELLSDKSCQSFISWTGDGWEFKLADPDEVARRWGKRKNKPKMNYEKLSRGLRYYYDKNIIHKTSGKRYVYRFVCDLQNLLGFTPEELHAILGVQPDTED
Procedure, shortened: as §1

ETV7 = target: T6, ETV7 (Homo sapiens, UniProt Q9Y603 1-341)
T6 sequence: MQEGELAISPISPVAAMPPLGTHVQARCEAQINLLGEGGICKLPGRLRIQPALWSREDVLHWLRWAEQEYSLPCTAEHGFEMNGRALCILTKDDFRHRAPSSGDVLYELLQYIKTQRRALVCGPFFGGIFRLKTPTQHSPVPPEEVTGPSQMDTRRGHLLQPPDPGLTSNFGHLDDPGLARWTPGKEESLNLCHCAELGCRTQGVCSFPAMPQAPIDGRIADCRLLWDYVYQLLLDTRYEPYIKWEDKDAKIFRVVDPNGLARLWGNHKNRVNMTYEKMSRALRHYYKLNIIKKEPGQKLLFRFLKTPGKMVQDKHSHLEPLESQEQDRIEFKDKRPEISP
Procedure, shortened: as §1

ERG = target: T7, ERG (Homo sapiens, UniProt P11308 1-479)
T7 sequence: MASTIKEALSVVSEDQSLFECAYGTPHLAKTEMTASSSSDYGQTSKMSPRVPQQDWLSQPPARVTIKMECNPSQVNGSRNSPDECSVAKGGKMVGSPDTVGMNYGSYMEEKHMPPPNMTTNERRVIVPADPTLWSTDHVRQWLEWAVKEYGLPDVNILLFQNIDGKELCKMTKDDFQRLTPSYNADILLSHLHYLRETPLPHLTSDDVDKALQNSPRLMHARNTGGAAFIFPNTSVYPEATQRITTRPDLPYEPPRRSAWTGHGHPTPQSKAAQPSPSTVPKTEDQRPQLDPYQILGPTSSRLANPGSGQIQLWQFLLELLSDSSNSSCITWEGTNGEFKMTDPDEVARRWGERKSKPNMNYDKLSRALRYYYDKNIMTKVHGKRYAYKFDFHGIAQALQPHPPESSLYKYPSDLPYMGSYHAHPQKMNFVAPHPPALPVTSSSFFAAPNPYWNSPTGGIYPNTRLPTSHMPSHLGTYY
Procedure, shortened: as §1

ELF1 = ELF1 (Homo sapiens, UniProt P32519 1-619)
ELF1, sequence (P32519 whole entry): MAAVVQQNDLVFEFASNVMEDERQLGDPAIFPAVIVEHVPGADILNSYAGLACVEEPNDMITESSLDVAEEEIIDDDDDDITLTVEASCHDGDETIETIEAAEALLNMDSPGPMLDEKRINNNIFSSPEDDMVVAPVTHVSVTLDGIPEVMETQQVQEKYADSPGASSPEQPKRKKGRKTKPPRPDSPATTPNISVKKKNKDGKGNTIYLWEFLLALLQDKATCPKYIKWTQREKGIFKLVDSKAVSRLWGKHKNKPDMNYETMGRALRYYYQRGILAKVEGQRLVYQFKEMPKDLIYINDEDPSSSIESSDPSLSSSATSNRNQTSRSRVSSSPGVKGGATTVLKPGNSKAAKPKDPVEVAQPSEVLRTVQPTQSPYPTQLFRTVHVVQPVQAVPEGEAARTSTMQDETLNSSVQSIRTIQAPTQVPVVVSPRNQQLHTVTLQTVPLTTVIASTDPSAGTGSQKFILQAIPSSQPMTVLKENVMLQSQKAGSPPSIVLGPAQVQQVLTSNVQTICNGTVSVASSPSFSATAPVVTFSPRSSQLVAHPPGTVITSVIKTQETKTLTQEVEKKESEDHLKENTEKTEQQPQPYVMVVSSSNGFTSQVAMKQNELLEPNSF
Procedure, shortened: as §1

ELK4 = target: T8, ELK4 (Homo sapiens, UniProt P28324-2 1-405)
T8 sequence: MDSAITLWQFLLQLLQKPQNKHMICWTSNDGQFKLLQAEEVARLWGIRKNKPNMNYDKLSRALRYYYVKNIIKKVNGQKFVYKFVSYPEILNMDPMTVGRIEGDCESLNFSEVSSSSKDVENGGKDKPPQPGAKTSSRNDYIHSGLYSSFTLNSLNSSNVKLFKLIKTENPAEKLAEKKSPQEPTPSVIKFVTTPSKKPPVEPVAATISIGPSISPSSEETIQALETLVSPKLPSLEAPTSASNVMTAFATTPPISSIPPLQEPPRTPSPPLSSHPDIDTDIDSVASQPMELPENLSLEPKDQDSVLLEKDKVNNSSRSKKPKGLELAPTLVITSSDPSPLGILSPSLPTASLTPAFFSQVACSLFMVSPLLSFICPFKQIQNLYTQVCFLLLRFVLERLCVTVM
Procedure, shortened: as §1

ETV1 = ETV1 (Homo sapiens, UniProt P50549 1-477)
ETV1, sequence (P50549 whole entry): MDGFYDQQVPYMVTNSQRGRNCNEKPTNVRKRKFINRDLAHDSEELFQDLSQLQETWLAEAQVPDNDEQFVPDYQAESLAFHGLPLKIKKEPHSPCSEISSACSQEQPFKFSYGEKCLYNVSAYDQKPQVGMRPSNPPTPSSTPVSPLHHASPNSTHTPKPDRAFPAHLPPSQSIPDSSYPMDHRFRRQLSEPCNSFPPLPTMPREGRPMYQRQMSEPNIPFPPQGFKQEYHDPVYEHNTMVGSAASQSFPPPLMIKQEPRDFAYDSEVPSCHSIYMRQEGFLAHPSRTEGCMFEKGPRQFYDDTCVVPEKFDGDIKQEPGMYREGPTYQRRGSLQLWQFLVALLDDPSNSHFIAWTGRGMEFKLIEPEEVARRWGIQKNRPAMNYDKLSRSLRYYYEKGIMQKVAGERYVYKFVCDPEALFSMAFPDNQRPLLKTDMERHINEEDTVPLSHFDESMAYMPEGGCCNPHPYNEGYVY
Procedure, shortened: as §1

ETV3L = target: T9, ETV3L (Homo sapiens, UniProt Q6ZN32 1-361)
T9 sequence: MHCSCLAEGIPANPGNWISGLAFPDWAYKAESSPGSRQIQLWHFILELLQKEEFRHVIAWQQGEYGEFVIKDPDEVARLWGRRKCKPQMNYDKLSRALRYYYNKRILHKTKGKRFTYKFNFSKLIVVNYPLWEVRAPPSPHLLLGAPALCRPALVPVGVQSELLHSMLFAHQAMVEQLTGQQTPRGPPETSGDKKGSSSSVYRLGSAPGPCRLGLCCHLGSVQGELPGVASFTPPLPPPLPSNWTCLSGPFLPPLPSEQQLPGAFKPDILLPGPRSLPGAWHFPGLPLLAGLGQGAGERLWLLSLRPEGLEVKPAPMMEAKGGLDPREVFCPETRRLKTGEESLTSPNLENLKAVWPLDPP
Procedure, shortened: as §1

SPDEF = target: T10, SPDEF (Homo sapiens, UniProt O95238 1-335)
T10 sequence: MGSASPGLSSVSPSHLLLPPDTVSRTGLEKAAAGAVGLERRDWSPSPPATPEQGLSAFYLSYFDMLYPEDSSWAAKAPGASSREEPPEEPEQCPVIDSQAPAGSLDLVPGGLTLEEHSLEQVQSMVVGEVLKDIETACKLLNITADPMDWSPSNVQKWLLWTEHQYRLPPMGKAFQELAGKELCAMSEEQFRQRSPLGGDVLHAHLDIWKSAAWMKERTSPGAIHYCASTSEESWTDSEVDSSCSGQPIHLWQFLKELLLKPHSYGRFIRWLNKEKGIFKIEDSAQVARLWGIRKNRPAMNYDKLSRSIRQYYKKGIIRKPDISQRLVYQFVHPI
Procedure, shortened: as §1

ETV6 = ETV6 (Homo sapiens, UniProt P41212 1-452)
ETV6, sequence (P41212 whole entry): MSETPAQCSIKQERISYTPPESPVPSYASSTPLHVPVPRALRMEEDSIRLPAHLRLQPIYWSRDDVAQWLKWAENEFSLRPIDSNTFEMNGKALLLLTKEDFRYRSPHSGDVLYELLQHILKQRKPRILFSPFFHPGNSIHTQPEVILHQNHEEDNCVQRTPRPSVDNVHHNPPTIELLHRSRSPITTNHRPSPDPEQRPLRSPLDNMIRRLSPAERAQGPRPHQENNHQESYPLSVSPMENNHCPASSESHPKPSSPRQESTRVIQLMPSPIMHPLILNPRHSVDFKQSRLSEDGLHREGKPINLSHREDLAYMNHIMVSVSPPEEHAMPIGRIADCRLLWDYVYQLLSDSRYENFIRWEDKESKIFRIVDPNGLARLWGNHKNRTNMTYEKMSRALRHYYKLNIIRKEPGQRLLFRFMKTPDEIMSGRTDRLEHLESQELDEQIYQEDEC
Procedure, shortened: as §1

## CGAACG
EHF
  binding signal: 1 fold enrichment (6-mer frequency, TF over GST control)
ETV5
  binding signal: 1.03 fold enrichment (6-mer frequency, TF over GST control)
ETV2
  binding signal: 1.09 fold enrichment (6-mer frequency, TF over GST control)
ELF3
  binding signal: 1.05 fold enrichment (6-mer frequency, TF over GST control)
ERF
  binding signal: 1.11 fold enrichment (6-mer frequency, TF over GST control)
ETS2
  binding signal: 1.03 fold enrichment (6-mer frequency, TF over GST control)
ETV7
  binding signal: 1.02 fold enrichment (6-mer frequency, TF over GST control)

## TCACGG
ERG
  binding signal: 1.02 fold enrichment (6-mer frequency, TF over GST control)
ELF1
  binding signal: 1.06 fold enrichment (6-mer frequency, TF over GST control)
EHF
  binding signal: 1.08 fold enrichment (6-mer frequency, TF over GST control)
ETV5
  binding signal: 1.04 fold enrichment (6-mer frequency, TF over GST control)
ELK4
  binding signal: 1.02 fold enrichment (6-mer frequency, TF over GST control)
ETV1
  binding signal: 1.09 fold enrichment (6-mer frequency, TF over GST control)
ERF
  binding signal: 1.06 fold enrichment (6-mer frequency, TF over GST control)
ETV3L
  binding signal: 1.02 fold enrichment (6-mer frequency, TF over GST control)
ETS2
  binding signal: 1.04 fold enrichment (6-mer frequency, TF over GST control)
SPDEF
  binding signal: 1.1 fold enrichment (6-mer frequency, TF over GST control)
ETV7
  binding signal: 1.04 fold enrichment (6-mer frequency, TF over GST control)
ETV6
  binding signal: 1.05 fold enrichment (6-mer frequency, TF over GST control)

— article PMC7862700, “An all-to-all approach to the identification of sequence-specific readers for epigenetic DNA modifications on cytosine”
